Assay results as given in PubChem BioAssay (NCI).
This is part of a sample that, as a whole, favours compounds with a hit. Of some 79,000 tested, about 15% had one in any assay. No stated cut-off is given here; in the data, active means growth inhibition above about 70%; inactive means the rest.

Assays:
[1] = NCI Yeast Anticancer Drug Screen. Data for the rad50 strain (AID 155);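 further: 0% = growth of vehicle-only cultures of the same strain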; settings: S. cerevisiae rad50 strain growth inhibition; at 50.0 µM; hits give high values
In short: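 Growth of the mutant yeast was measured after compound exposure and referenced to vehicle-treated cultures.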

[2] = NCI Yeast Anticancer Drug Screen. Data for the mec2-1 strain (AID 157); settings: S. cerevisiae mec2-1 strain, at 50.0 µM, hits give high values
In short: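 mec2-1 yeast strain, carrying an alteration in DNA damage repair or cell cycle control, was exposed to compounds; growth inhibition was measured relative to vehicle-treated controls.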

[3] = NCI Yeast Anticancer Drug Screen. Data for the sgs1 mgt1 strain (AID 161);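 further: 0% = growth of cultures given vehicle only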; settings: S. cerevisiae sgs1 mgt1 strain, at 50.0 µM, hits give high values
In short: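 Percent growth inhibition was derived by comparing compound-exposed mutant yeast with vehicle-exposed cultures. The strain carries alterations in DNA damage repair.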

[4] = NCI Yeast Anticancer Drug Screen. Data for the cln2 rad14 strain (AID 165);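 further: 0% = growth equal to vehicle treated cultures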; settings: S. cerevisiae cln2 rad14 strain, at 50.0 µM, hits give high values
In short: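 Yeast carrying cln2 and rad14 alterations (cell cycle control and DNA damage repair) were exposed to compounds. Growth inhibition was measured against vehicle-treated controls.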

[5] = NCI Yeast Anticancer Drug Screen. Data for the bub3 strain (AID 167); settings: S. cerevisiae bub3 mutant strain, at 50.0 µM, hits give high values
In short: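 Whole-cell yeast assay. The mutant strain was incubated with compounds, and growth inhibition was determined by comparison with vehicle-treated cells.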

[6] = NCI Yeast Anticancer Drug Screen. Data for the mlh1 rad18 strain (AID 175); settings: S. cerevisiae mlh1 rad18 strain growth inhibition; at 50.0 µM; hits give high values
In short: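 Growth inhibition of the yeast strain was measured after compound exposure and expressed relative to vehicle-treated controls. The strain carries defined defects in DNA damage repair.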

Measured: growth inhibition

O=C(c1ccccc1)c1ccc2[nH]ccc(=O)c2c1
inactive: [1] -4.7% | [2] 0.5% | [3] -3.7% | [4] -31.1% | [5] -7.85% | [6] 4.3%

COc1ccc(Cl)cc1NC(=O)CC(C)=O
inactive: [1] -9.9% | [2] -12.2% | [3] 3.45% | [4] 6.45% | [5] -3.2% | [6] -5.95%

COC1CC(N=[N+]=[N-])C(OC(=O)c2ccccc2)C(CBr)O1 (configuration not stated)
inactive: [1] 22.4% | [2] 18.1% | [3] 22.6% | [4] -4.4% | [5] 7.4% | [6] 19.6%

O=C(O)CCSc1ccccc1
inactive: [1] 25.2% | [2] -23.4% | [3] -13.8% | [4] -73% | [5] -3.45% | [6] 20.1%

Cc1ccc(NC(=O)Nc2cccc(Cl)c2C)cc1C
inactive: [1] 3.75% | [2] 11.5% | [3] 12.8% | [4] -1.85% | [5] 8.45% | [6] -15.9%

Cc1c(/C=N/O)nc2ccccc2c1C(=O)O
inactive: [1] -15.1% | [2] -9.25% | [3] -6.5% | [4] -24.1% | [5] -3.85% | [6] -28.9%

CN(C)c1nc(Cl)nc2nc(Cl)[nH]c12
inactive: [1] -10.9% | [2] 3.15% | [3] 13.2% | [4] 0.8% | [5] -3.2% | [6] 11.9%

C/C(CCn1[nH]c(=O)ccc1=O)=N\NC(=O)C(=O)NN
inactive: [1] -4.75% | [2] -18.4% | [3] -6.55% | [4] 2.55% | [5] 1.55% | [6] -8.2%

Cc1nc(N)nc2c1ncn2CCO
inactive: [1] 14.6% | [2] 16.1% | [3] 9.6% | [4] -4.25% | [5] 24.9% | [6] 9.85%

Cc1nn(C(=O)CC(=O)Nc2ccccc2Cl)c(C)c1N=Nc1ccccc1F
inactive: [1] -13.7% | [2] 4% | [3] -27.6% | [4] 21.9% | [5] 2.7% | [6] -14.6%

O=C(Nc1cccc([N+](=O)[O-])c1)C(=O)C(C(=O)c1ccccc1F)C1OC(=O)C2C=CC=CC21 (configuration not stated)
inactive: [1] 5.5% | [2] 15.9% | [3] 16.1% | [4] 11.7% | [5] -32.9% | [6] -19.9%

CCOC(=O)C/C(C)=N/NS(=O)(=O)c1ccc(NC(C)=O)cc1
inactive: [1] -7.6% | [2] -19.6% | [3] 8.25% | [4] -9.3% | [5] -27.3% | [6] -24.8%

O=C1OC(CC(=O)c2ccc(Cl)c(Cl)c2)C(Cl)=C1Cl (configuration not stated)
inactive: [1] 43.1% | [2] 12.3% | [3] 33.1% | [4] 29.9% | [5] 30% | [6] 52.7%

Cc1cccc(C)c1NC(=O)OC(C)C
inactive: [1] 4.8% | [2] 5.65% | [3] -28.3% | [4] -32.5% | [5] 11.8% | [6] -12.7%

O=C(CCCCC(=O)Nc1ccc2[nH]c3ccccc3c(=O)c2c1)Nc1ccc2[nH]c3ccccc3c(=O)c2c1
inactive: [1] 0.35% | [2] 0.25% | [3] -3.1% | [4] -2.5% | [5] -3.45% | [6] 7.75%

Cc1cccc(C)c1NC(=S)N1CCC(CCCC2CCN(C(=S)Nc3c(C)cccc3C)CC2)CC1
inactive: [1] -12.8% | [2] -18.6% | [3] -1.65% | [4] 15.7% | [5] 4.8% | [6] 12.2%

COc1ccc(C(C#N)C(=O)C(=O)Nc2ccc(Cl)cc2C)cc1OC (configuration not stated)
inactive: [1] -19.9% | [2] 17.9% | [3] 24.6% | [4] -14.2% | [5] 2.65% | [6] 16.9%

COC(=O)C1(C(=O)Nc2ccccc2)N=N1
inactive: [1] 13.7% | [2] 7.55% | [3] 2.5% | [4] 3.35% | [5] -4.45% | [6] 8.15%

O=[N+]([O-])c1ccc(-c2nnn(C3CC3)c2N2CCCCC2)cc1
inactive: [1] -7.85% | [2] -5.6% | [3] -3.4% | [4] -0.5% | [5] -4.35% | [6] 5.15%

N#C/C(=C\NC(N)=S)c1nc2ccccc2s1
inactive: [1] -18.1% | [2] 7.15% | [3] -15.8% | [4] 24.8% | [5] -4.25% | [6] -11.7%

COC(=O)C(Cl)(Cl)c1nc(NC(C)=O)[nH]c(=O)c1Cl
inactive: [1] 0.45% | [2] 13.3% | [3] 3.65% | [4] -20% | [5] -16.4% | [6] 0.45%

[O-]c1c[n+](-c2cc(Cl)ccc2Cl)no1
inactive: [1] 11.2% | [2] 2.9% | [3] -3.4% | [4] 4.8% | [5] -1.4% | [6] 2.55%

O=C1c2c(ccc3c2CCCC3)CC12Cc1ccccc1C2
inactive: [1] 8.9% | [2] -4.45% | [3] 9.25% | [4] -2.75% | [5] 4.8% | [6] 4.7%

N#CC1C=CN(Cc2ccccc2)C=C1C(=O)c1ccccc1 (configuration not stated)
inactive: [1] -1.5% | [2] -3.9% | [3] -5.85% | [4] 2.55% | [5] 7.6% | [6] 5.2%

c1ccc2c3c(cc(CCc4cc5c(c6ccccc46)CCCC5)c2c1)CCCC3
inactive: [1] -9.8% | [2] -18.3% | [3] -5.65% | [4] -16% | [5] -8.9% | [6] -4.2%

O=C(NSNc1ccccc1)c1ccccc1
inactive: [1] 0.8% | [2] -3% | [3] -7.6% | [4] -69.7% | [5] -0.6% | [6] -4.05%

C(=C\c1cc(-c2ccc3ccccc3n2)nc2ccc3ccccc3c12)/c1ccc2ccccc2n1
inactive: [1] 9.7% | [2] -1.4% | [3] 26.9% | [4] 28.9% | [5] 25.5% | [6] -11.2%

CO/N=C(\C(=O)OC(=NC1CCCCC1)NC1CCCCC1)c1csc(NC(c2ccccc2)(c2ccccc2)c2ccccc2)n1
inactive: [1] -5.15% | [2] -7.85% | [3] -5.4% | [4] -7.8% | [5] -0.3% | [6] -6.5%

Cc1cc(Oc2cnc(=O)[nH]c2)cs1
inactive: [1] 27.1% | [2] 22.4% | [3] 19.9% | [4] 1.7% | [5] 12% | [6] 10.9%

C#CC(C)(C)OC(=O)Nc1ccc(Cl)cc1
inactive: [1] 27.4% | [2] 16.2% | [3] -0.35% | [4] -44.2% | [5] 7.9% | [6] 13.1%

Oc1ccc(-c2nnc(-c3ccc(O)cc3)nn2)cc1
inactive: [1] 10.8% | [2] 17.4% | [3] 21.1% | [4] 17.4% | [5] 23.2% | [6] 10.9%

CCOc1c(N=Nc2ccccc2[N+](=O)[O-])c(C)nn1C(N)=S
inactive: [1] -6.5% | [2] -5.95% | [3] 24.5% | [4] -26.8% | [5] -20.9% | [6] 17.4%

CCCC(=O)OC(C)COc1ccccc1 (configuration not stated)
inactive: [1] 31.4% | [2] 5.8% | [3] 21.3% | [4] -21.4% | [5] 13.4% | [6] 22.4%

O=C(Nc1ccc(S(=O)(=O)N2CCCCC2)cc1)Oc1ccccc1C(=O)O
inactive: [1] 26.4% | [2] -4.5% | [3] 3.15% | [4] 16.1% | [5] -1.65% | [6] 4.8%

O=C(c1ccccc1)C(O)(Cc1ccccc1)c1ccccc1 (configuration not stated)
inactive: [1] 1.9% | [2] 17.2% | [3] 20.8% | [4] 22.8% | [5] 14.4% | [6] 12%

N#CC(NC12CC3CC(CC(C3)C1)C2)c1ccccc1C(F)(F)F (configuration not stated)
inactive: [1] -18.6% | [2] 7.3% | [3] -30.9% | [4] 10.4% | [5] -30.1% | [6] -12.9%

CC[n+]1c(/C=C\N(C(C)=O)c2ccccc2)oc2ccccc21
inactive: [1] -20.6% | [2] -25.3% | [3] -9.3% | [4] -0.7% | [5] 6.2% | [6] -7.8%
